About 83,000 compounds went through this panel and 20% of them were active in at least one assay; those are over-represented in the sample as a whole.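 A percent growth of 40 corresponds to 60% growth inhibition; 0 means no net growth; -100 means all cells died. Active threshold: below 10.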 Values without a mark were called inactive. The source made the active and inactive calls.

The test has as its system SNB-75 CNS. Briefly: NCI-60 one-dose screen, 48 h (100 = growth as untreated, 0 = no growth, -100 = all killed). As to conditions: 10 µM unless noted.
With `Nc1ncnc2c1ccn2-c1cccc(NC(=O)c2cccc(C(F)(F)F)c2)c1`, the growth was 67%. On to `COc1ccc(Cl)cc1NC(=O)c1cc2c([nH]1)-c1nc(NC(=O)C(C)(C)C)sc1CC2`, for which the growth is 50.5%. On to `COc1ccc(-c2coc3c(CO)c(O)ccc3c2=O)cc1`, for which the growth is 115%. For `CC(=O)c1cc2c(c(O)c1C)C(=O)C(=O)c1c(O)cccc1-2`, the growth was -98.2% (active). In the case of `O=C(Cn1c2ccccc2c2ccncc21)N/N=C\c1ccc2ccccc2c1` it was 3.82% (active); in that of `OC(COc1ccccc1Cl)CN1CCN(c2ccc(Cl)cc2)CC1` (stereo not drawn), 83.3%; in that of `O=C(Nc1ccc(-n2ccc3c(NC(=O)c4ccccc4)nccc32)cc1)c1cccc(C(F)(F)F)c1`, 43.9%. Consider `Cc1cc(N2CCOCC2)nc(N(CCNc2ccnc3cc(Cl)ccc23)Cc2ccco2)n1`, for which the growth was 59.5%. The figure for `CCCCC(=O)Nc1nc2ccc(SCCC)cc2s1` is 33.2%. The figure for `COc1cc2ncnc(Oc3ccc(NC(=O)Nc4ccc(CN5CCOCC5)c(C(F)(F)F)c4)c4ccccc34)c2cc1OC` is 46%. The figure for `FC(F)(F)c1cccc([Si](F)(c2cccc(C(F)(F)F)c2)c2cccc(C(F)(F)F)c2)c1` is 80.4%. Take `O=C(O)c1cccc(S(=O)(=O)c2ccccc2)c1`: the growth was 84.2%. In the case of `C=C1C(=O)O[C@H]2[C@H]1CC/C(COC(=O)CCCC(=O)OC/C1=C/CC[C@@]3(C)O[C@H]3[C@H]3OC(=O)C(=C)[C@@H]3CC1)=C\CC[C@@]1(C)O[C@@H]21` it was 93.3%.
